Among the data in publication PMC7862700, “An all-to-all approach to the identification of sequence-specific readers for epigenetic DNA modifications on cytosine” are binding signal values, retold here.

What all share (test): DAPPL (digital affinity profiling via proximity ligation, sequencing); 10 mM Tris-HCl pH 7.5, 50 mM NaCl, 1 mM DTT, 4% glycerol, room temperature, 30 min; GST-TFs on glutathione beads, 16-mer random dsDNA library, 0.1% formaldehyde crosslink after washing; high values mean tight binding
Common to all, as to conditions: protein: recombinant; tags: N-terminal GST; dsDNA, one strand shown

In one experiment the target is T1, ETV3L (Homo sapiens, UniProt Q6ZN32 1-361).
T1 sequence: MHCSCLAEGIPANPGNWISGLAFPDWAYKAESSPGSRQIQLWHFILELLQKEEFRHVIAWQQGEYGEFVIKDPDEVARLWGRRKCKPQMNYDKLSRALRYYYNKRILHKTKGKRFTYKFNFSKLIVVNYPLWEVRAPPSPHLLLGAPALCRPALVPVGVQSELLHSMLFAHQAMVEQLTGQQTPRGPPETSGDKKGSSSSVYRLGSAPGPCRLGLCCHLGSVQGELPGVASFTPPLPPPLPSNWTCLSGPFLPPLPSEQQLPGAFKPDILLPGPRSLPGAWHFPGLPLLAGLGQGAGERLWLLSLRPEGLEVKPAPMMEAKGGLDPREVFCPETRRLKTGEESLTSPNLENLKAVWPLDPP
In outline:
(§1)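 Human transcription factors carrying a GST fusion were produced in yeast, bound to glutathione beads, tagged with DNA barcodes and pooled together with a tag-only sample. Each pool was held with 200 nmole of a random double-stranded 16-mer DNA library in Tris/NaCl/DTT/glycerol buffer for 30 min at room temperature, then washed, crosslinked in 0.1% formaldehyde, proximity-ligated with BsaI/T4 ligase (1 h, 37 °C), PCR-amplified and sequenced on an Illumina NextSeq500. Binding signal is the read frequency of each hexamer for a given factor divided by its frequency in the tag-only sample.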

In the next experiment the target is T2, ETS2 (Homo sapiens, UniProt P15036 1-469).
T2 sequence: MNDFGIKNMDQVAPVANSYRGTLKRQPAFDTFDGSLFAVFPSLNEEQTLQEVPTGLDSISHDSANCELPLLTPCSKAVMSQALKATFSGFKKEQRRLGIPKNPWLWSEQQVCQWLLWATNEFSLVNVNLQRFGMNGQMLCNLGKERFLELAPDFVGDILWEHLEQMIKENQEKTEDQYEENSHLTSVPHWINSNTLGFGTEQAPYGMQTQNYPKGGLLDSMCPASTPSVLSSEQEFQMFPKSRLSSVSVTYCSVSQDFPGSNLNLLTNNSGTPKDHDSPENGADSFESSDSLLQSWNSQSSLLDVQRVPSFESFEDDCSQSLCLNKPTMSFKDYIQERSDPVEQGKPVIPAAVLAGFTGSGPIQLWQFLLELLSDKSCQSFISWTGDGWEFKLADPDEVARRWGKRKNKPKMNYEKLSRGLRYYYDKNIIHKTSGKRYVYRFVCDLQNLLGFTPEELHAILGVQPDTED
In outline: as §1

A further experiment has as its target T3, SPDEF (Homo sapiens, UniProt O95238 1-335).
T3 sequence: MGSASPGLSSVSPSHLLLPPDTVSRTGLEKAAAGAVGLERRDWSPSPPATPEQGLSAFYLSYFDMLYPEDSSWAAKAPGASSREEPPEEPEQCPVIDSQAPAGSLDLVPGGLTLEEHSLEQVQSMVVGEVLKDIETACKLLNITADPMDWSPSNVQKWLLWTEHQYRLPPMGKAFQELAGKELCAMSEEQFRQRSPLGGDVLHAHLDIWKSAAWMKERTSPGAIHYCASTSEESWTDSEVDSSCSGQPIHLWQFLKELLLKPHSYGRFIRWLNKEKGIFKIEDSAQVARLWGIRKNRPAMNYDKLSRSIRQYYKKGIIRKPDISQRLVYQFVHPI
In outline: as §1

The target of another experiment is T4, ELF5 (Homo sapiens, UniProt Q9UKW6-2 1-255).
T4 sequence: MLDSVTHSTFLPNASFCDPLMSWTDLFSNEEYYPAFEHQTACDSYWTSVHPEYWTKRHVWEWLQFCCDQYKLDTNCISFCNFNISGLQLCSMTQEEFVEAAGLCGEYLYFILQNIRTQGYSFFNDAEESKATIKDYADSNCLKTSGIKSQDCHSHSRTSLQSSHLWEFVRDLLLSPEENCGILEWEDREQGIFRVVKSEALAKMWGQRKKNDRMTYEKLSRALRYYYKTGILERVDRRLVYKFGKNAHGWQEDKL
The method, boiled down: as §1

The next experiment has as its target T5, ETV3 (Homo sapiens, UniProt P41162-2 1-143).
T5 sequence: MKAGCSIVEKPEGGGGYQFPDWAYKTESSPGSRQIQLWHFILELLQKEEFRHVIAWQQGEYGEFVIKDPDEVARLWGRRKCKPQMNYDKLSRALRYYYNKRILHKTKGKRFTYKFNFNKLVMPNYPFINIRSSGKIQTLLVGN
In outline:
as §1

For another experiment, the target named is ETV6 (Homo sapiens, UniProt P41212 1-452). In outline: as §1
Sequence of ETV6 (P41212 whole entry): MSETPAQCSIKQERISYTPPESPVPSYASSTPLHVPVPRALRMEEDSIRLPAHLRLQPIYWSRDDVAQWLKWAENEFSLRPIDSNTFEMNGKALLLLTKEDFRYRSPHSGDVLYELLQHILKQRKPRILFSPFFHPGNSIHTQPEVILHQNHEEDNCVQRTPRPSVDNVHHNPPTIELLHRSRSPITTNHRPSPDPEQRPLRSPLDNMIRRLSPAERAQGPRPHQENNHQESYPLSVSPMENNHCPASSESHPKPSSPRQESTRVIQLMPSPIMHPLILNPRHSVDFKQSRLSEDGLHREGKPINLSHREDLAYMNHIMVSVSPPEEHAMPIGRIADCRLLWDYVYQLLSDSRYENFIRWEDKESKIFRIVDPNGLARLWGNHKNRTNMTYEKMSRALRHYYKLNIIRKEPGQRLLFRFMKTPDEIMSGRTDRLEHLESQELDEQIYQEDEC
For the next experiment, the target named is T6, ETV7 (Homo sapiens, UniProt Q9Y603 1-341).
T6 sequence: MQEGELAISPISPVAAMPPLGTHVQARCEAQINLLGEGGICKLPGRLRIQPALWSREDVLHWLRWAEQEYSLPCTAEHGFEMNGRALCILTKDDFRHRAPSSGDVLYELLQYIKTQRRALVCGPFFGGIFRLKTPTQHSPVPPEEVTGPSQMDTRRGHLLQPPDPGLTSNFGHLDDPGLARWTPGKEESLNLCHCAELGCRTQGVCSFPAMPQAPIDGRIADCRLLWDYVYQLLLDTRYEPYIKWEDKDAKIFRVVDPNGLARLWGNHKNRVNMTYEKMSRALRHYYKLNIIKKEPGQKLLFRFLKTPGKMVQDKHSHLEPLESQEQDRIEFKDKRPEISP
In outline: as §1

TGGGTT: the binding signal in the experiment with ETV3L is 1.17 fold enrichment (6-mer frequency, TF over GST control); with ETS2, 1.06 fold enrichment (6-mer frequency, TF over GST control); with SPDEF, 1.05 fold enrichment (6-mer frequency, TF over GST control); in the experiment with ELF5 it was 1.01 fold enrichment (6-mer frequency, TF over GST control); with ETV3, 1.02 fold enrichment (6-mer frequency, TF over GST control); in the experiment with ETV6, 1 fold enrichment (6-mer frequency, TF over GST control).
AGACCT: the binding signal with ETV3L is 1.07 fold enrichment (6-mer frequency, TF over GST control); with ETS2, 1.01 fold enrichment (6-mer frequency, TF over GST control); with ELF5 it was 1.05 fold enrichment (6-mer frequency, TF over GST control); with ETV6, 1.11 fold enrichment (6-mer frequency, TF over GST control).
Take GAATAT: the binding signal with ETV3L was 1.05 fold enrichment (6-mer frequency, TF over GST control); with ETS2, 1.05 fold enrichment (6-mer frequency, TF over GST control); with SPDEF, 1.02 fold enrichment (6-mer frequency, TF over GST control); with ETV7, 1.1 fold enrichment (6-mer frequency, TF over GST control); in the experiment with ELF5 it was 1.12 fold enrichment (6-mer frequency, TF over GST control); with ETV3, 1.12 fold enrichment (6-mer frequency, TF over GST control). Besides, the binding signal with ETV6 was 1.07 fold enrichment (6-mer frequency, TF over GST control).
TTATTA: the binding signal with ETV3L is 1.11 fold enrichment (6-mer frequency, TF over GST control); with ETS2 it was 1.07 fold enrichment (6-mer frequency, TF over GST control); with SPDEF, 1.12 fold enrichment (6-mer frequency, TF over GST control); with ETV7 it was 1.11 fold enrichment (6-mer frequency, TF over GST control); with ELF5, 1.13 fold enrichment (6-mer frequency, TF over GST control); in the experiment with ETV3, 1.14 fold enrichment (6-mer frequency, TF over GST control). For the same sequence, the binding signal with ETV6 was 1.13 fold enrichment (6-mer frequency, TF over GST control).
For GTTAAT, the binding signal with ETV3L was 1.11 fold enrichment (6-mer frequency, TF over GST control); in the experiment with ETS2, 1.08 fold enrichment (6-mer frequency, TF over GST control); with SPDEF it was 1.09 fold enrichment (6-mer frequency, TF over GST control); with ETV7, 1.07 fold enrichment (6-mer frequency, TF over GST control); with ELF5, 1.1 fold enrichment (6-mer frequency, TF over GST control); with ETV3 it was 1.1 fold enrichment (6-mer frequency, TF over GST control). The binding signal with ETV6 is 1.06 fold enrichment (6-mer frequency, TF over GST control).
Consider CTAGGC, for which the binding signal in the experiment with ETV3L is 1.07 fold enrichment (6-mer frequency, TF over GST control); with ETS2, 1.01 fold enrichment (6-mer frequency, TF over GST control); in the experiment with SPDEF, 1 fold enrichment (6-mer frequency, TF over GST control); in the experiment with ETV7, 1.2 fold enrichment (6-mer frequency, TF over GST control); with ELF5, 1.04 fold enrichment (6-mer frequency, TF over GST control); in the experiment with ETV3 it was 1.09 fold enrichment (6-mer frequency, TF over GST control). In addition, the binding signal with ETV6 is 1.06 fold enrichment (6-mer frequency, TF over GST control).
With AAGGCT, the binding signal with ETV3L is 1.02 fold enrichment (6-mer frequency, TF over GST control); with SPDEF, 1.04 fold enrichment (6-mer frequency, TF over GST control); with ETV7, 1.06 fold enrichment (6-mer frequency, TF over GST control); with ELF5 it was 1.06 fold enrichment (6-mer frequency, TF over GST control); with ETV3, 1.04 fold enrichment (6-mer frequency, TF over GST control); with ETV6, 1.02 fold enrichment (6-mer frequency, TF over GST control).
In the case of GAAAGA, the binding signal was 1.03 fold enrichment (6-mer frequency, TF over GST control) with ETV3L; 1.02 fold enrichment (6-mer frequency, TF over GST control) with ETS2; 1.1 fold enrichment (6-mer frequency, TF over GST control) in the experiment with ETV7; 1.01 fold enrichment (6-mer frequency, TF over GST control) with ETV3; 1.09 fold enrichment (6-mer frequency, TF over GST control) in the experiment with ETV6.
With AATCGA, the binding signal with ETV3L is 1.04 fold enrichment (6-mer frequency, TF over GST control); with ETV7 it was 1.08 fold enrichment (6-mer frequency, TF over GST control); with ETV3 it was 1.07 fold enrichment (6-mer frequency, TF over GST control); in the experiment with ETV6, 1.01 fold enrichment (6-mer frequency, TF over GST control).
For ACACCA, the binding signal is 1.04 fold enrichment (6-mer frequency, TF over GST control) with ETV3L; 1.01 fold enrichment (6-mer frequency, TF over GST control) with ELF5; 1.02 fold enrichment (6-mer frequency, TF over GST control) with ETV3.
CAAGGT: the binding signal with ETV3L is 1.12 fold enrichment (6-mer frequency, TF over GST control); with ETS2 it was 1.11 fold enrichment (6-mer frequency, TF over GST control); in the experiment with SPDEF, 1.03 fold enrichment (6-mer frequency, TF over GST control); with ETV7 it was 1.1 fold enrichment (6-mer frequency, TF over GST control); with ETV3, 1.02 fold enrichment (6-mer frequency, TF over GST control); in the experiment with ETV6, 1.01 fold enrichment (6-mer frequency, TF over GST control).
With TGGCCC, the binding signal is 1.07 fold enrichment (6-mer frequency, TF over GST control) in the experiment with ETV3L; 1.12 fold enrichment (6-mer frequency, TF over GST control) with ETS2; 1.03 fold enrichment (6-mer frequency, TF over GST control) with SPDEF; 1.01 fold enrichment (6-mer frequency, TF over GST control) with ETV7; 1.02 fold enrichment (6-mer frequency, TF over GST control) with ELF5; 1.03 fold enrichment (6-mer frequency, TF over GST control) with ETV3. Moreover, in the experiment with ETV6, the binding signal is 1.06 fold enrichment (6-mer frequency, TF over GST control).
For the sequence AACGTT, the binding signal with ETV3L is 1.11 fold enrichment (6-mer frequency, TF over GST control); with ETS2 it was 1.17 fold enrichment (6-mer frequency, TF over GST control); with SPDEF, 1.12 fold enrichment (6-mer frequency, TF over GST control); with ETV7, 1.1 fold enrichment (6-mer frequency, TF over GST control); with ELF5, 1.16 fold enrichment (6-mer frequency, TF over GST control); with ETV3 it was 1.11 fold enrichment (6-mer frequency, TF over GST control). Moreover, the binding signal with ETV6 is 1.19 fold enrichment (6-mer frequency, TF over GST control).
In the case of AATGGA, the binding signal with ETV3L is 1.08 fold enrichment (6-mer frequency, TF over GST control); with ETS2, 1.09 fold enrichment (6-mer frequency, TF over GST control); with ETV7, 1.03 fold enrichment (6-mer frequency, TF over GST control); with ETV6, 1.12 fold enrichment (6-mer frequency, TF over GST control).
Take TAAGCG: the binding signal was 1.03 fold enrichment (6-mer frequency, TF over GST control) in the experiment with ETV3L; 1.05 fold enrichment (6-mer frequency, TF over GST control) with ETS2; 1.01 fold enrichment (6-mer frequency, TF over GST control) with ELF5; 1.05 fold enrichment (6-mer frequency, TF over GST control) with ETV3; 1.01 fold enrichment (6-mer frequency, TF over GST control) with ETV6.
Take AGCATC: the binding signal in the experiment with ETV3L was 1.02 fold enrichment (6-mer frequency, TF over GST control); in the experiment with ETS2, 1.09 fold enrichment (6-mer frequency, TF over GST control); in the experiment with SPDEF, 1.27 fold enrichment (6-mer frequency, TF over GST control); with ELF5, 1.08 fold enrichment (6-mer frequency, TF over GST control); in the experiment with ETV3, 1.07 fold enrichment (6-mer frequency, TF over GST control); with ETV6 it was 1.03 fold enrichment (6-mer frequency, TF over GST control).
As for ATAGGT, the binding signal with ETV3L is 1.05 fold enrichment (6-mer frequency, TF over GST control); with SPDEF, 1.05 fold enrichment (6-mer frequency, TF over GST control); with ETV7, 1.17 fold enrichment (6-mer frequency, TF over GST control); with ETV3, 1.06 fold enrichment (6-mer frequency, TF over GST control).
